A selection: hits, their analogues and other compounds. The true share with any hit is near 2.3%.
LGR2 inh: inhibitors of bursicon-induced Drosophila LGR2 receptor cAMP signaling; AID 720647; actives 0.35% (n = 380,000); inhibition, % at 9.99 µM; HEK293 LGR2, CRE-luciferase, bursicon-stimulated, 4 h;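 active = drop in luminescence signal, shown as inhibition above about 50% in the replicate tests, limit read from the data, passing the limit was not always enough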;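 note: agonist challenge used bursicon conditioned medium at about half maximal strength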
SENP7 block: SENP7 protease inhibition; AID 434973; actives 1.5% (n = 330,000); inhibition, % at 5 µM; recombinant SENP7, Z-RLRGG-aminoluciferin luminescence, 40 min;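 active = inhibition above about 50% at the single test dose, limit read from the data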;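 note: plate controls were DMSO with enzyme for no effect and no enzyme buffer wells for full effect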
HSP90 inh: blocks HSP90-mediated luciferase refolding in reticulocyte lysate | Rabbit reticulocyte lysate, luciferase refolding luminescence, 3 h | inhibition, % at 5.6 µM | actives 0.91% (n = 290,000);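 active = inhibition above the screen-wide mean plus 3 SD, computed separately per campaign, cut at about 16% in these data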;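 note: 0% = DMSO wells and 100% = 60 µM geldanamycin wells; inhibitors lower the luminescence because luciferase stays unfolded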
SENP8 block-1: inhibitors of human SENP8 protease. Q96LD8. purified SENP8, Z-RLRGG-aminoluciferin cleavage, luminescence. inhibition, % at 10 µM. actives 1.2% (n = 330,000). AID 2540; in the data active = inhibition above about 50%
SENP8 block-2: inhibitors of human SENP8 protease; Q96LD8; recombinant SENP8, Nedd8 substrate fluorescence; inhibition, % at 20 µM; actives 0.64% (n = 360,000); AID 602440; in the data active = inhibition mostly above about 40%, no sharp cut-off; inactive = mostly below about 27%
SENP6 inh: blocks the human protease SENP6 | Recombinant SENP6 catalytic domain, aminoluciferin luminescence | actives 1.8% (n = 330,000) | inhibition, % at 10 µM;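 active = inhibition above about 50% at the single tested dose, limit read from the data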;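 note: plate controls were DMSO wells with enzyme for no effect and DMSO wells lacking enzyme for full effect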
Target sequence (Q9GZR1 628-1112 limits assumed): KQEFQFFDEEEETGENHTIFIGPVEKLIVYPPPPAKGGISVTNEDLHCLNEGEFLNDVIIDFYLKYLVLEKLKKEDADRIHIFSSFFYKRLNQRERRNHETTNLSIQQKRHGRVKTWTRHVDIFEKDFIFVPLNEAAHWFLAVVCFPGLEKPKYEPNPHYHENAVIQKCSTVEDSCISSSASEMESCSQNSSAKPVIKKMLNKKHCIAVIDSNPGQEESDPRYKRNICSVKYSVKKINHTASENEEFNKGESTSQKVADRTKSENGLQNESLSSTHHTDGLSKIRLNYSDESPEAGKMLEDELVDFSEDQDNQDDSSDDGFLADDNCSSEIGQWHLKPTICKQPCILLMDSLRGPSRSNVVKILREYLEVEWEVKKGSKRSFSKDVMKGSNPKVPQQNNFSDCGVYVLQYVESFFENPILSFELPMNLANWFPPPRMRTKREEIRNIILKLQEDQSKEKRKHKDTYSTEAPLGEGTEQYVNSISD
Starred values were filed as active, the others as inactive; x = no result given; ! = a repeat was not active.

SMILES | LGR2 inh | SENP7 block | HSP90 inh | SENP8 block-1 | SENP8 block-2 | SENP6 inh
O=[N+]([O-])c1c(Nc2ccccn2)cc(Cl)c2nonc12 | x | 95* | 12 | 43 | 68* | 87*
COc1ccc2c3c(n(C)c2c1)[C@H](CO)N(C)CC31CN(C(=O)CN2CCOCC2)C1 | -11 | x | x | x | x | x
C[C@@H]1CCCCO[C@@H](CN(C)Cc2ccc(C(=O)O)cc2)[C@@H](C)CN([C@@H](C)CO)C(=O)c2cc(NS(=O)(=O)c3ccccc3)ccc2O1 | 2 | x | x | x | x | x
CC(C)N1CCc2c(sc(NC(=O)c3nc4ccccc4s3)c2C(N)=O)C1 | -3 | 2 | 6 | 0 | -28 | 24
N#C/C(=N\Nc1ccc(S(=O)(=O)N2CCCCC2)cc1)C(N)=S | 9 | 1 | 2 | -2 | 45* | 1
O=C(/C=C/c1ccccc1)NCCSc1ccc(Cl)cc1 | x | 12 | -5 | -1 | 40* | -12
CC(C)NC(=O)N(C)C[C@H]1Oc2ccc(NC(=O)C3CCCCC3)cc2C(=O)N([C@H](C)CO)C[C@H]1C | 9 | x | x | x | x | x
CCC1(O)C(=O)OCc2c1cc1n(c2=O)Cc2cc3c(N)cccc3nc2-1 (stereo not drawn) | 98* | x | x | x | -370 | x
CCCN1CCC(N2CCN(c3ccc([N+](=O)[O-])cc3)CC2)CC1 | 13 | 6 | -4 | -4 | 24 | -12
COc1ccc2c3c(n(C)c2c1)[C@H](CO)N(Cc1ccncc1)CC31CCN(C(=O)C2CC2)CC1 | -5 | x | x | x | x | x
COc1ccc([N+](=O)[O-])c(S(=O)(=O)c2ccccc2)n1 | 104* | -8 | 5 | -3 | 18 | -1
COCCCNC(=O)c1ccc2c3c(onc13)-c1ccccc1C2=O | x | 18 | 4 | 38 | 106* | 54*
CC(C)N=C(NS(=O)(=O)c1ccccc1)C(Cl)(Cl)Cl | 62* | -1 | -2 | -2 | 16 | -20
O=C(Cc1ccncc1)NCC[C@H]1CC[C@H](NC(=O)C2CC2)[C@@H](CO)O1 | -4 | x | x | x | x | x
Oc1ccc(N=Nc2cccc(Cl)c2)cc1C=Nc1ccc(N2CCOCC2)cc1 | 19 | x | -1 | x | 53* | x
COc1ccc(CCN2C(=O)c3cccc4c(C(=O)N5CCCCC5)ccc(c34)C2=O)cc1OC | 102* | -3 | 2 | 0 | 26 | -13
CCOc1cc(N2CCOCC2)c(OCC)cc1NC(=O)CSc1cccc[n+]1[O-] | x | -12 | 2 | -12 | 47* | -7
CN(C)S(=O)(=O)c1cccc(NC(=S)N/N=C/c2ccc(O)c(O)c2O)c1 | 10 | x | -1 | x | 43* | x
COC(=O)c1ccc(C2Nc3cccc4cccc(c34)N2)cc1 | 5 | 12 | 4 | 2 | 54* | 27
O=C1C2C(C(=O)N1/N=C/c1cc(Br)cc([N+](=O)[O-])c1O)C1C=CC2C12CC2 (stereo not drawn) | x | -5 | 2 | 1 | 41* | -8
CCOc1ccc(N2C(N)=NC(N)=NC2(C)C)cc1 | x | -18 | 2 | -3 | 7 | -1
CCC(COC(=O)c1ccccc1)Oc1cc(NCc2ccccc2)c2ncn(C(C)C)c2c1 (stereo not drawn) | -3 | 0 | x | -5 | 44* | -9
COc1ccccc1/C=C1\CCC(C2CCCC2)C1=O (stereo not drawn) | -40 | -9 | -1 | -1 | 14 | 7
O=C(Nc1ncccc1O)c1ccc2ccccc2c1 | 19 | 32 | 17* | -5 | 2 | 12
c1ccc(-c2ccccn2)nc1 | 15 | -2 | 6 | 2 | 2 | 7
SMILES | LGR2 inh | SENP7 block | HSP90 inh | SENP8 block-1 | SENP8 block-2 | SENP6 inh
COc1ccc(NC(=O)Nc2ccc(F)c(Cl)c2)cc1 | -82 | 51* | -6 | 9 | 14 | -5
O=C(C[C@@H]1CC[C@@H]2[C@H](COC[C@@H](O)CN2C(=O)Nc2ccc(F)cc2)O1)NCCc1ccncc1 | 12 | x | x | x | x | x
CCc1ccc(OCc2ccc(C(=O)NCc3ccccn3)o2)cc1 | -139 | 4 | 17* | 3 | 17 | -28
O=C(Nc1ccc2c(c1)[C@H]1C[C@@H](CC(=O)N3CCOCC3)O[C@H](CO)[C@H]1O2)c1ccc2c(c1)OCO2 | 14 | x | x | x | x | x
CO[C@@H]1CN(C)C(=O)c2ccc(NC(=O)Nc3ccccc3F)cc2OC[C@@H](C)N(C(C)=O)C[C@@H]1C | 5 | x | x | x | x | x
CCn1c(C)cs/c1=N\S(=O)(=O)c1ccccc1 | 10 | 4 | x | -5 | 14 | -3

Source: PubChem BioAssay (several laboratories)
